This assay has as its target T1, Aspartate--tRNA(Asp/Asn) ligase (Mycobacterium tuberculosis (strain ATCC 25618 / H37Rv)) (UniProt P9WFW3).
T1 sequence (whole entry): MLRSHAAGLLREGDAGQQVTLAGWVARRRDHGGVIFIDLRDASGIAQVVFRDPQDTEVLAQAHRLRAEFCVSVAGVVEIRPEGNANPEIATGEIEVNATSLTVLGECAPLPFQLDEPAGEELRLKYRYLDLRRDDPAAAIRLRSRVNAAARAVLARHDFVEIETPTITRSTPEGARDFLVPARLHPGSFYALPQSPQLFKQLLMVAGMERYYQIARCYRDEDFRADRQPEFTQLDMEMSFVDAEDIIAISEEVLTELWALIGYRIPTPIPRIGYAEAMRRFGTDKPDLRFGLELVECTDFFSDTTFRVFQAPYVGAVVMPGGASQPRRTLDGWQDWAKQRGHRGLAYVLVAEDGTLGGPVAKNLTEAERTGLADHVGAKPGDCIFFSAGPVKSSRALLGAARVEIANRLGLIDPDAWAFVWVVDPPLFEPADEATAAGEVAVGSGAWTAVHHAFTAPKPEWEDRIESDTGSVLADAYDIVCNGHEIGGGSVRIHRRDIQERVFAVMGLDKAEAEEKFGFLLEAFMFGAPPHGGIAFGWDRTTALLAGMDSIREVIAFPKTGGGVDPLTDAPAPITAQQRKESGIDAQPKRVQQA
Put plainly: Assay for Asp RNA synthetase-1 from Mycobacterium tuberculosis. The class given is functional. Also noted: scale not given: in the data most compounds retested in dose-response had high values. The note with it: 30 µM.
Regarding `Cc1ccc(NS(=O)(=O)c2cc3c(c(C(=O)O)c2)OCCO3)c(F)c1`, the Percent Effect was -2.58%.

Regarding `CN(Cc1cnccn1)C(=O)c1ccnc(OC2CCC2)c1`, the Percent Effect is 3.71%.

For the compound `CSc1ncc(C(=O)N2C[C@H]3CC[C@@H]2CN(Cc2ccccc2)C3)cn1`, the Percent Effect stood at 1.12%.

With `O=C1NCC[C@]12CN(Cc1ccoc1)C[C@H]2c1ccccc1`, the Percent Effect was 1.06%.

For `NC(=O)c1cc(C2CCCN(CCCOc3ccccc3)C2)n[nH]1` (stereo not given), the Percent Effect was -1.57%.

Take `Clc1ccc(CN2CCCC(Cn3cncn3)C2)c2ncccc12` (stereo not given): the Percent Effect is 2.62%.

`Cc1nc(N2CCN(C(=O)C3CC3)CC2)c2c(n1)c(C)nn2C`: the Percent Effect is -2.18%.

As to `Cc1nc(CN2C(=O)C[C@@H]3[C@@H]2CCN3C(=O)C2CCOCC2)cs1`, the Percent Effect was -2.3%.

Consider `O=C(NCCc1ccccn1)NC1CCN(c2ncccn2)CC1`, for which the Percent Effect is 1.19%.

Consider `CN1C(=O)C[C@@H]2[C@@H]1CCN2S(=O)(=O)Cc1ccccc1`, for which the Percent Effect is -2.58%.

Consider `CN(C)C(=O)N1CCC2(CCCN(Cc3cnn(C)c3)C2)C1` (stereo not given), for which the Percent Effect is -0.168%.

Take `CN(CC(=O)N1CCCN(Cc2cscn2)CC1)c1cnccn1`: the Percent Effect was -1.02%.

`CC(C)c1nc(CN2CCCN(Cc3nnc(C4CC4)o3)CC2)no1`: the Percent Effect is -3.22%.

Turning to `Cc1cc(C2CCCN2CCCc2nc3ccccc3o2)on1` (stereo not given), the Percent Effect is -0.533%.

On to `CC(C)N1CCN(C(=O)Nc2cnn(CC(N)=O)c2)CC1`, for which the Percent Effect is -5.08%.

Consider `CN(C)C(=O)COCc1cncc2c1CCN(Cc1cnn(C)c1)C2`, for which the Percent Effect is 6.12%.

In the case of `COCCNC(=O)[C@H]1C[C@@H]2CCN(Cc3ccoc3)C[C@H]2O1`, the Percent Effect was 3.35%.

Turning to `CC(C)N1CC(C(=O)NCc2ccnc(-n3cccn3)c2)CC1=O` (stereo not given), the Percent Effect was -0.3%.

`O=C(c1ccsc1)N1CCOC2(CCN(Cc3cccnc3)CC2)C1`: the Percent Effect came out at 0.932%.

Consider `CC(=O)N(C)c1nc(CN2CCOC(Cn3cccn3)C2)cs1` (stereo not given), for which the Percent Effect amounted to 3.18%.

As for `CC(=O)NCCNC(=O)N(C)Cc1ccc2c(c1)OCCO2`, the Percent Effect is -4.52%.

Turning to `Cc1nc(CCC(=O)NC2CCC2)cc(C2CCNCC2)n1`, the Percent Effect was 1.96%.

Consider `Cc1nc(C)c(C(=O)NCCNC(=O)c2ccc(F)cc2F)s1`, for which the Percent Effect was -2.04%.

As for `CN1CC(=O)N(c2ccsc2)CC12CCN(C(=O)c1ccccc1)C2` (stereo not given), the Percent Effect is 2.85%.

Turning to `COC(=O)CCc1c(C)nc2cc(O)nn2c1C`, the Percent Effect was -3.67%.

For the compound `O=C1OCCN1CCc1nc(-c2cc3c4c(c2)CC(=O)N4CCC3)cs1`, the Percent Effect stood at 1.61%.

Turning to `CC(=O)N1[C@H](CN(C)C)C[C@@H]2CN(C(=O)c3cccc(F)c3)CC[C@@H]21`, the Percent Effect is -0.523%.

As to `Cc1nnc2n1CCN(C(=O)c1cc(C)n(-c3ccccn3)c1C)C2`, the Percent Effect amounted to 4.19%.

For `Cn1ncc(C(=O)N2CCCC(n3cccn3)C2)c1C1CC1` (stereo not given), the Percent Effect was determined as 3.87%.

Turning to `COCCC(=O)N1CCN(C)c2ncccc2C1`, the Percent Effect was determined as 4.52%.

Take `O=S(=O)(C1CC1)N1CCC2(CC1)CC(Oc1cccnc1)CO2` (stereo not given): the Percent Effect is 6.21%.

Regarding `Cc1nc(COCc2cnc3n2CCN(C2CCC2)C3C)cs1` (stereo not given), the Percent Effect was -4.78%.

On to `Cc1cccc2c1cnn2CCCNC(=O)CCCC(=O)O`, for which the Percent Effect amounted to 15.5%.

Consider `OCCOCCN1CCCC1c1nc2cc(F)ccc2[nH]1` (stereo not given), for which the Percent Effect is -5.15%.

Regarding `O=C(c1ccncc1)N1CCC(O)(Cn2ccc3ccncc32)CC1`, the Percent Effect is -0.194%.

On to `Cc1cc(C)nc(CCNC(=O)[C@H]2CNC[C@@H](C(=O)N3CCCC3)C2)n1`, for which the Percent Effect was -2.14%.

`CCN1CCN(C2CCN(Cc3cc(C)on3)CC2)C1=O`: the Percent Effect was -3.97%.

For the compound `CC(C)(C)c1n[nH]c(C2CN(C(=O)c3ccsc3)CCO2)n1` (stereo not given), the Percent Effect is -2.97%.

Turning to `c1ccc2oc(CCCN3CCCC3Cn3cncn3)nc2c1` (stereo not given), the Percent Effect was -1.22%.

For the compound `C=Cc1ccc(C(=O)N2CCCC(Nc3ccc(OC)cc3)C2)cc1` (stereo not given), the Percent Effect came to 1.04%.

The values above are taken from ChEMBL document CHEMBL3988442, “University of Dundee, Small-Polar-MMV Screening Library” (2021).
